Compounds with a hit are over-represented: about 21% of the library has one in this group of screens.
CYP2C19 inhib – blockers of cytochrome P450 2C19 activity – biochemical, luminescence, ADME assay, primary screen; inhibition, % at 5 µM; P33261; CYP2C19 Supersomes, luciferin-H EGE luminescence, 30 min; 21% of 96,000 active;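 active = CYP2C19 inhibition above a set limit at 5 µM in the primary screen, cut at about 50% in these data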;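 note: plate controls were negative control wells for no effect and 2.5 mM tranylcypromine positive control for full effect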
MRP resist rev – reversal of MRP1-mediated doxorubicin resistance, primary screen, H69AR cells, doxorubicin co-treatment; AID 602, 2007; 0.04% of 85,000 active; differential viability (reversal), % at 10 µM; H69AR cells + 2 uM doxorubicin, CellTiter-Glo, 72 h;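 active = viability drop by adding the cancer drug above about 55%, with treated viability meeting a 40% cutoff, limit read from the data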;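 note: viability without doxorubicin minus viability with 2 µM doxorubicin for each compound; larger differential means the compound sensitizes cells more to doxorubicin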
MRP-1 activ – H69AR viability gain despite doxorubicin, primary screen, MRP-1 activator project, H69AR cells, CellTiter-Glo; 0.61% of 140,000 active; viability increase, % at 10 µM; AID 799, 2007; viability rescue;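 active = viability gain under doxorubicin at or above a set limit, the compound median plus 3 SD, cut at about 4.7% in these data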;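 note: MRP-1 overexpressing cells given doxorubicin 25 µM after compound pretreatment; 18-22 h compound pretreatment then 72 h with doxorubicin before readout; 0% = doxorubicin-only wells and 100% = vehicle-treated cells without doxorubicin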
CYP2C19 activ – human CYP2C19 activators, primary screen, biochemical, luminescence | Cytochrome P450 2C19 (Homo sapiens), P33261 | recombinant CYP2C19, luciferin-H EGE luminescence; stronger effect = higher value; 0 = fully inhibited enzyme, 1 = untreated enzyme | activation factor at 5 µM | 96,000 tested, under 10 active | AID 1025, 2008;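 active = activation factor of at least 2 at 5 µM in the primary screen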;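 note: 0 = wells with 2.5 mM tranylcypromine and 1 = vehicle-only wells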
CYP2C9 inhib – blockers of cytochrome P450 2C9 activity – biochemical, luminescence, ADME assay, primary screen. P11712. CYP2C9 Supersomes, luciferin-H conversion. inhibition, % at 5 µM. 20% of 96,000 active;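 active = blocking of liver enzyme CYP2C9 beyond about 50% at 5 µM, limit read from the data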
Target sequence (P11712 whole entry, looked up): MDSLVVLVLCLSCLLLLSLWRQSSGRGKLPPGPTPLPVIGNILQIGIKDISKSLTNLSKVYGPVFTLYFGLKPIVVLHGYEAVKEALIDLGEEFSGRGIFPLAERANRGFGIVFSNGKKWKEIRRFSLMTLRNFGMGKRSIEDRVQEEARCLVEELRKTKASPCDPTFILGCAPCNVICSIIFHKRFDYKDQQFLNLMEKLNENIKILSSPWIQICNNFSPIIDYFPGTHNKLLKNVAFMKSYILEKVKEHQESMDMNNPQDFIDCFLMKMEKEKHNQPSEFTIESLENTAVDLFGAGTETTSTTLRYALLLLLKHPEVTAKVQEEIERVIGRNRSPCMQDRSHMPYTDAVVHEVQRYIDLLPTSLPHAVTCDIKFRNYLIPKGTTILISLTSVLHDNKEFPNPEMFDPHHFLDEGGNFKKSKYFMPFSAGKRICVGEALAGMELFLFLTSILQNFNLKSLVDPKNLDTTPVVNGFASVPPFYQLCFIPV
CYP2C9 act – human CYP2C9 activators, primary screen, biochemical, luminescence; Cytochrome P450 2C9 (Homo sapiens), P11712; recombinant CYP2C9, luciferin-H conversion; stronger effect = higher value; factor 1 = untreated enzyme, 0 = blocked; activation factor at 5 µM; 1.4% of 96,000 active; AID 1024, 2008;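 active = activation factor of 2 or more for CYP2C9 at a 5 µM dose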;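 note: 0 = sulfaphenazole-blocked wells and 1 = vehicle-only wells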
* = called active by the depositor; nt = not tested or not shown.

SMILES	CYP2C19 inhib	MRP resist rev	MRP-1 activ	CYP2C19 activ	CYP2C9 inhib	CYP2C9 act
CC(C)(C)NC(=O)c1ccccc1-c1nc(-c2ccccc2Cl)no1	85*	-5	-1	0.2	100*	0
CCOc1cccc2cc(C(=O)N3CCc4ccccc43)c(=O)oc12	-9	-1	-2	1.1	-140	2.4*
Cc1ccc(S(=O)(=O)N2CCCOC2)cc1	41	2	0	0.6	-11	1.1
COc1ccc(C2=NCCn3cccc32)c(OC)c1	nt	nt	-2	nt	nt	nt
CS(=O)(=O)c1ccccc1-c1nc(-c2ccc(C(F)(F)F)cc2)no1	5	nt	0	1	-208	3.1*
Cc1ccc2nc(-c3ccncc3)c(Nc3ccccc3)n2c1	nt	nt	-3	nt	nt	nt
O=C(NC1(C(F)(F)F)NC(=O)N(Cc2cccnc2)C1=O)c1ccccc1 (stereo not drawn)	29	9	-1	0.7	7	0.9
CCOC(=O)C1=C(N)OC2=C(C(=O)CCC2)C1c1cccs1 (stereo not drawn)	88*	8	-1	0.1	80*	0.2
CC(C)NC(=O)NC(=O)COC(=O)c1cccc(S(=O)(=O)N2CCCCC2)c1	nt	nt	-2	nt	nt	nt
CC(C(=O)NCc1ccccc1)N(CCN1CCOCC1)C(=O)c1snc(C(N)=O)c1N (stereo not drawn)	8	13	nt	0.9	-11	1.1
CCC(=O)Nc1cccc(-c2cn3ccsc3n2)c1	-1	-18	1	1	-52	1.5
COCC(=O)NCCc1nc2ccccc2[nH]1	0	44	-2	1	5	0.9
O=C(NC(=S)Nc1nc(-c2ccccc2)cs1)c1cncc(Br)c1	-18	nt	6.8*	1.2	-20	1.2
CC(/C=C(\NC(=O)c1ccccc1)C(=O)N=Nc1c(O)[nH]c2ccc(C)cc12)=C\c1ccccc1	16	nt	-6	0.8	53*	0.5
O=C(COC(=O)[C@H](Cc1c[nH]c2ccccc12)NC(=O)c1cccs1)NCc1ccccc1	nt	nt	0	nt	nt	nt
COc1ccc(N(CC(=O)Nc2cccc(OC)c2)S(=O)(=O)c2c(C)nn(C)c2C)cc1	75*	-12	-2	0.3	83*	0.2
Cc1cc2ccccc2n1CCNC(=O)C(C)Oc1ccccc1 (stereo not drawn)	100*	11	-2	0	87*	0.1
Cc1ccc2cc(CN(CC3CCCO3)C(=S)Nc3ccccc3)c(=O)[nH]c2c1C (stereo not drawn)	nt	nt	-4	nt	nt	nt
CC12CCC(C(=O)NNc3ccc([N+](=O)[O-])cc3)(CC1=O)C2(C)C (stereo not drawn)	nt	nt	1	nt	nt	nt
Cc1n[nH]c(C)c1S(=O)(=O)N1CCc2ccccc21	61*	-10	-4	0.4	1	1
COc1ccc(/C=N/NC(=O)c2cc(-c3ccc4c(c3)OCO4)n[nH]2)cc1OC	nt	nt	1	nt	nt	nt
C=C(C)C1CC=C(C)/C(=N/NC(=O)COc2cccc3ccccc23)C1 (stereo not drawn)	nt	22	-2	nt	nt	nt
CCOC(=O)c1c(-c2ccc(F)cc2)csc1NC(=O)c1c(-c2ccccc2)noc1C	nt	nt	7.5*	nt	nt	nt
CCCC/C(O)=C1\C(=O)CC(C)(C)CC1=Nc1ccc(OC)cc1	57*	-29	-4	0.4	44	0.6
Cc1cc(C2C(C#N)=C(N)SC(N)=C2C#N)c(C)s1	92*	-4	-1	0.1	2	1
CN(CC(=O)N1CCN(c2ccccn2)CC1)S(=O)(=O)c1cccc2nsnc12	nt	5	-2	nt	nt	nt
COc1ccc(C)cc1S(=O)(=O)N1c2ccccc2CC1C (stereo not drawn)	96*	8	-1	0	96*	0
S=C(NCc1ccccn1)Nc1ccccc1	nt	nt	0	nt	nt	nt

Bioassay records: PubChem BioAssay, several laboratories
